Data from the supplement of paper PMC10849652.
Of roughly 8,800 targets only a part is listed; those with a hit were picked by preference. About 0.5% of all pairs of compound and target were hits.

Columns and labels:
Assay in all cases: log2 fold change, soluble protein after heating vs DMSO (PISA); higher = thermal stabilisation; K562 lysate, 10 uM; active = over 0.2 and 3.5 SD of the protein, either way, in both replicates (recomputed)
ibrutinib = compound: C=CC(=O)N1CCC[C@@H](n2nc(-c3ccc(Oc4ccccc4)cc3)c3c(N)ncnc32)C1 [ibrutinib]
How it was run: (§1)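 Values give the log-two fold change in thermal stability against solvent controls, from duplicates. Crude K562 extract at 1 mg/mL protein, made by dounce homogenisation in PBS pH 7.4 with 1 mM MgCl2, was treated with 10 μM compound for 30 min. After 3 min heating across 48°C-58°C, aliquots were pooled, adjusted to 0.5% NP-40 at 4°C and centrifuged at 21,000xg for 90 min. The supernatant was measured by TMTpro 16plex LC-MS/MS with channel sums equalised.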

[1] = compound: CC(=O)c1cnc2ccc(-c3cc(Cl)c(O)c(Cl)c3)nc2c1N[C@H]1CC[C@H](CN(C)C)CC1
How it was run: as §1

ralimetinib = compound: CC(C)(C)Cn1c(N)nc2ccc(-c3[nH]c(C(C)(C)C)nc3-c3ccc(F)cc3)nc21 [ralimetinib]
How it was run: as §1

[2] = compound: CC(C)(O)CC(=O)NCCn1ccc2ncnc(Nc3ccc(Oc4cccc(C(F)(F)F)c4)c(Cl)c3)c21
How it was run: as §1

[3] = compound: CC(C)C1=C2N=C(C=C(N2N=C1)NCC3=CC=CC=C3)NCCCCCCN
How it was run: as §1

[4] = compound: CC1=C(C(CC(=O)N1)C2=CC=C(C=C2)C(F)(F)F)C(=O)NC3=C(C=C4C(=C3)C=NN4)F
How it was run: as §1

[5] = compound: CC1=C(C2=C(C=C1)C(=O)C3=CC=CC=C3N2CCCN)C
How it was run: as §1

[6] = compound: CC1=C(C=C(C=C1)NC(=O)C2=CC(=CC=C2)C(C)(C)C#N)NC3=CC4=C(C=C3)N=CN(C4=O)C
How it was run: as §1

[7] = compound: CC1=C(C=C(C=C1)NC(=O)C2=CC(=CC=C2)N(C)C)NC(=O)C3=CC=C(C=C3)O
How it was run: as §1

[8] = compound: CC1=CC=C(C=C1)SC2=C3C=C(SC3=CN=C2)C(=O)N
How it was run: as §1

vemurafenib = compound: CCCS(=O)(=O)Nc1ccc(F)c(C(=O)c2c[nH]c3ncc(-c4ccc(Cl)cc4)cc23)c1F [vemurafenib]
How it was run: as §1

[9] = compound: CCCS(=O)(=O)Nc1ccc(F)c(C(=O)c2c[nH]c3ncc(Cl)cc23)c1F
How it was run: as §1

barasertib = compound: CCN(CCCOc1ccc2c(Nc3cc(CC(=O)Nc4cccc(F)c4)[nH]n3)ncnc2c1)CCOP(=O)(O)O [barasertib]
How it was run: as §1

[10] = compound: CC[C@@H]1C(=O)N(C)c2cnc(Nc3ccc(C(=O)NC4CCN(C)CC4)cc3OC)nc2N1C1CCCC1
How it was run: as §1

volasertib = compound: CC[C@@H]1C(=O)N(C)c2cnc(Nc3ccc(C(=O)N[C@H]4CC[C@H](N5CCN(CC6CC6)CC5)CC4)cc3OC)nc2N1C(C)C [volasertib]
How it was run: as §1

[11] = compound: CCn1c(C(=O)N(C2CC2)C2CC2)cc2c3c(ncn3C)c(Nc3cc(C)n(C)n3)nc21
How it was run: as §1

[12] = compound: CCn1cc(-c2ccnc3[nH]c(-c4cccc(CN(C)C)c4)cc23)c(-c2ccc(NC(=O)N(C)C)cc2)n1
How it was run: as §1

[13] = compound: CN1CCC(CNc2ccc3ncc(-c4cccc(OC(F)(F)F)c4)n3n2)CC1
How it was run: as §1

saracatinib = compound: CN1CCN(CCOc2cc(OC3CCOCC3)c3c(Nc4c(Cl)ccc5c4OCO5)ncnc3c2)CC1 [saracatinib]
How it was run: as §1

sotrastaurin = compound: CN1CCN(c2nc(C3=C(c4c[nH]c5ccccc45)C(=O)NC3=O)c3ccccc3n2)CC1 [sotrastaurin]
How it was run: as §1

Measured: log2 fold change

LUC7L (UniProt Q9NQ29)
Sequence of UniProt Q9NQ29 (Q9NQ29 whole entry, looked up): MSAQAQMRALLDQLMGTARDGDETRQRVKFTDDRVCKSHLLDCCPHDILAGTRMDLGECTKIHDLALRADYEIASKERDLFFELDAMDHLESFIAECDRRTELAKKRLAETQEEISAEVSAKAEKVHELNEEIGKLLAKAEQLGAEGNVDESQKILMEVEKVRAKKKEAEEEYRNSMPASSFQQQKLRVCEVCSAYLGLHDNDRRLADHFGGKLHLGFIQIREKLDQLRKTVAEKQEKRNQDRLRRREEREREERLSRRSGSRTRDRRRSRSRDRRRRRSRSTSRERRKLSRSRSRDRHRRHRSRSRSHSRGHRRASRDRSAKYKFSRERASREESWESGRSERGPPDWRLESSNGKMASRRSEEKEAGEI
inactive: ibrutinib 0.007 | [1] 0.003 | ralimetinib 0.008 | [2] 0.027 | [3] 0.056 | [4] 0.002 | [5] 0.007 | [6] -0.04 | [7] -0.01 | [8] 0.02 | vemurafenib 0.019 | [9] -0.014 | barasertib 0.024 | [10] -0.072 | volasertib 0.028 | [11] -0.004 | [12] 0.172 | [13] -0.008 | saracatinib -0.013 | sotrastaurin -0.068

KIF11 (UniProt P52732)
Sequence of UniProt P52732 (P52732 whole entry, looked up): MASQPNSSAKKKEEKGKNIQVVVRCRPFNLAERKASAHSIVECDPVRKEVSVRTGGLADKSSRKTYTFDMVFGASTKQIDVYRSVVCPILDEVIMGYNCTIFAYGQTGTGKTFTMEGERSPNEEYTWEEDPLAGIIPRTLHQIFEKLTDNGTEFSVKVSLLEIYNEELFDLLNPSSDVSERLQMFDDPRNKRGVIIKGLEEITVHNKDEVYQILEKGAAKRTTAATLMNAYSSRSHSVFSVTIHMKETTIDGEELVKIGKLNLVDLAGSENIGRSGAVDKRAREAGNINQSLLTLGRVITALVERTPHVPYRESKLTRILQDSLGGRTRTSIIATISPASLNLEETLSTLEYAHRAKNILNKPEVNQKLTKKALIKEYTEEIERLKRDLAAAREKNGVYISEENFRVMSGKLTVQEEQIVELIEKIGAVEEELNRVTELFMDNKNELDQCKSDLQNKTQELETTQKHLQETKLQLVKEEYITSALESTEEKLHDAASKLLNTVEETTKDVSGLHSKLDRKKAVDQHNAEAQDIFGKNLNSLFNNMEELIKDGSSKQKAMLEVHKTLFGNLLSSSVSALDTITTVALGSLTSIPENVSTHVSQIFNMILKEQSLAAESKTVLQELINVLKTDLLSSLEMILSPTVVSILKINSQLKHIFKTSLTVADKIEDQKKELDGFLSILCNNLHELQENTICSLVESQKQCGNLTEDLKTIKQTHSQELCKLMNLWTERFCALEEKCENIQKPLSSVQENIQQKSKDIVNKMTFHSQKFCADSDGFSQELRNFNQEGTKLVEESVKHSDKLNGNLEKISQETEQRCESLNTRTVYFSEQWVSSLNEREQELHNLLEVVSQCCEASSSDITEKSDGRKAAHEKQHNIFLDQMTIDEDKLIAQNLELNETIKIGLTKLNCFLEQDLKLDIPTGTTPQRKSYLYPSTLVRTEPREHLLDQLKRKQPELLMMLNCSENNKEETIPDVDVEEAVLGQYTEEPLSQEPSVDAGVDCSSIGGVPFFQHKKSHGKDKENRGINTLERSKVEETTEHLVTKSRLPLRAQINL
inactive: ibrutinib 0.005 | [1] -0.003 | ralimetinib 0.029 | [2] 0.01 | [3] 0.007 | [4] 0.005 | [5] 0.01 | [6] -0.019 | [7] 0.014 | [8] 0.015 | vemurafenib -0.027 | [9] 0.003 | barasertib 0.023 | [10] -0.011 | volasertib -0.024 | [11] 0.025 | [12] -0.055 | [13] 0.018 | saracatinib 0.023 | sotrastaurin 0.026

MBD2 (UniProt Q9UBB5)
inactive: ibrutinib 0.013 | [1] 0.018 | ralimetinib -0.043 | [2] -0.03 | [3] 0.016 | [4] -0.013 | [5] -0.017 | [6] -0.053 | [7] -0.048 | [8] 0.007 | vemurafenib -0.014 | [9] 0.016 | barasertib -0.009 | [10] 0.059 | volasertib -0.021 | [11] 0.073 | [12] -0.005 | [13] -0.007 | saracatinib -0.036 | sotrastaurin -0.089

MRPL15 (UniProt Q9P015)
inactive: ibrutinib 0.003 | [1] -0.078 | ralimetinib -0.024 | [2] -0.056 | [3] -0.01 | [4] -0.007 | [5] -0.133 | [6] 0.032 | [7] 0.009 | [8] -0.023 | vemurafenib 0.004 | [9] 0.025 | barasertib -0.04 | [10] 0.024 | volasertib -0.018 | [11] -0.062 | [13] 0.174 | saracatinib -0.07 | sotrastaurin 0.023
active: [12] -0.509

MBLAC2 (UniProt Q68D91)
Sequence of UniProt Q68D91 (Q68D91 whole entry, looked up): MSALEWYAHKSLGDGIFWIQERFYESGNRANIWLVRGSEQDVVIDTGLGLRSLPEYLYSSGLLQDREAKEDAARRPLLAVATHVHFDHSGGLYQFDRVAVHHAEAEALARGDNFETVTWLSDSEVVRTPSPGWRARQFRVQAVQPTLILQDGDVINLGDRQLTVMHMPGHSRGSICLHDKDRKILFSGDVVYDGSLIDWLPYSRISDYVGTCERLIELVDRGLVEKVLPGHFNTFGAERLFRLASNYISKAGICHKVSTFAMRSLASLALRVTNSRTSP
inactive: ibrutinib 0.05 | [1] -0.005 | ralimetinib 0.069 | [2] 0.003 | [3] 0.035 | [4] 0.04 | [5] 0.037 | [6] -0.013 | [7] -0.044 | [8] -0.019 | vemurafenib -0.069 | [9] -0.006 | barasertib 0.013 | [10] -0.042 | volasertib 0.002 | [11] 0.008 | [12] 0.036 | [13] 0.078 | saracatinib -0.042 | sotrastaurin 0.016

MAP2K5 (UniProt Q13163)
inactive: ibrutinib 0.007 | [1] -0.013 | ralimetinib 0.103 | [2] -0.075 | [3] -0.078 | [4] -0.037 | [5] -0.208 | [6] 0.235 | [7] 0.052 | [8] -0.211 | vemurafenib 0.207 | [9] 0.302 | barasertib 0.019 | [10] -0.148 | volasertib -0.311 | [11] -0.144 | [12] 0.15 | [13] -0.029 | saracatinib -0.079 | sotrastaurin 0.014

KIF4A (UniProt O95239)
inactive: ibrutinib 0.011 | [1] 0.007 | ralimetinib -0.014 | [2] 0.003 | [3] -0.002 | [4] -0.013 | [5] -0.027 | [6] 0.004 | [7] 0.056 | [8] 0.048 | vemurafenib 0.005 | [9] 0.035 | barasertib -0.02 | [10] -0.021 | volasertib -0.055 | [11] 0.003 | [12] 0.013 | [13] -0.07 | saracatinib 0.007 | sotrastaurin -0.003

METTL2A (UniProt Q96IZ6)
Sequence of UniProt Q96IZ6 (Q96IZ6 whole entry, looked up): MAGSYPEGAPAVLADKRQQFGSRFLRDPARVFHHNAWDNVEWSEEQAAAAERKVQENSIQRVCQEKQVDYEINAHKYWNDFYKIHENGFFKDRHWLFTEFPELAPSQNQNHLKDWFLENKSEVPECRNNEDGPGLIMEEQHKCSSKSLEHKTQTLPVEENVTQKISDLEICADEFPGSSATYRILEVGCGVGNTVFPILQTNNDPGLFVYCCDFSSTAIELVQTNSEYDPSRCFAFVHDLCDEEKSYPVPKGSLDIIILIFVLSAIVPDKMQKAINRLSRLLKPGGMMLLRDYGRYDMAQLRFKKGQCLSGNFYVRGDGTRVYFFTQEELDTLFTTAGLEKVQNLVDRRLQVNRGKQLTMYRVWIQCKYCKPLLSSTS
inactive: ibrutinib -0.006 | [1] 0.044 | ralimetinib 0.048 | [2] 0.068 | [3] 0.018 | [4] 0.021 | [5] 0.038 | [6] -0.029 | [7] -0.025 | [8] 0.002 | vemurafenib 0.073 | [9] 0.058 | barasertib 0.023 | [10] -0.046 | volasertib -0.015 | [11] -0.011 | [12] 0.06 | [13] -0.113 | saracatinib -0.004 | sotrastaurin 0.011

MACROD1 (UniProt Q9BQ69)
Sequence of UniProt Q9BQ69 (Q9BQ69 whole entry, looked up): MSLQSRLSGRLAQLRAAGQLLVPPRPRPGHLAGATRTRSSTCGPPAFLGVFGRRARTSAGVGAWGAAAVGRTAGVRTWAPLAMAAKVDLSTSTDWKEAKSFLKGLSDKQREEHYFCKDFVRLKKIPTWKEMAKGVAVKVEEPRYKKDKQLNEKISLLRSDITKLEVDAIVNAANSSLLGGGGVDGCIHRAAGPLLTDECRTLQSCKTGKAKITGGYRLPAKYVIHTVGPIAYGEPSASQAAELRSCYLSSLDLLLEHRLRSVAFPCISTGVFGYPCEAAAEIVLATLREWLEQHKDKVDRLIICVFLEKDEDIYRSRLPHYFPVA
inactive: ibrutinib 0 | [1] 0.015 | ralimetinib 0.098 | [2] -0.024 | [3] -0.008 | [4] 0.022 | [5] 0.017 | [6] -0.101 | [7] 0.064 | [8] 0.065 | vemurafenib 0.016 | [9] 0.043 | barasertib -0.002 | [10] 0.033 | volasertib -0.015 | [11] -0.012 | [12] -0.043 | [13] -0.014 | saracatinib 0.008 | sotrastaurin 0.002

MRPL19 (UniProt P49406)
inactive: ibrutinib 0.067 | [1] 0.027 | ralimetinib 0.034 | [2] -0.057 | [3] 0.029 | [4] -0.021 | [5] 0.01 | [6] -0.013 | [7] 0.023 | [8] -0.002 | vemurafenib 0.026 | [9] 0.029 | barasertib 0.001 | [10] -0.139 | volasertib -0.056 | [11] 0 | [12] 0.026 | [13] -0.053 | saracatinib 0.016 | sotrastaurin -0.016

MAP3K4 (UniProt Q9Y6R4)
Sequence of UniProt Q9Y6R4 (Q9Y6R4 whole entry, looked up): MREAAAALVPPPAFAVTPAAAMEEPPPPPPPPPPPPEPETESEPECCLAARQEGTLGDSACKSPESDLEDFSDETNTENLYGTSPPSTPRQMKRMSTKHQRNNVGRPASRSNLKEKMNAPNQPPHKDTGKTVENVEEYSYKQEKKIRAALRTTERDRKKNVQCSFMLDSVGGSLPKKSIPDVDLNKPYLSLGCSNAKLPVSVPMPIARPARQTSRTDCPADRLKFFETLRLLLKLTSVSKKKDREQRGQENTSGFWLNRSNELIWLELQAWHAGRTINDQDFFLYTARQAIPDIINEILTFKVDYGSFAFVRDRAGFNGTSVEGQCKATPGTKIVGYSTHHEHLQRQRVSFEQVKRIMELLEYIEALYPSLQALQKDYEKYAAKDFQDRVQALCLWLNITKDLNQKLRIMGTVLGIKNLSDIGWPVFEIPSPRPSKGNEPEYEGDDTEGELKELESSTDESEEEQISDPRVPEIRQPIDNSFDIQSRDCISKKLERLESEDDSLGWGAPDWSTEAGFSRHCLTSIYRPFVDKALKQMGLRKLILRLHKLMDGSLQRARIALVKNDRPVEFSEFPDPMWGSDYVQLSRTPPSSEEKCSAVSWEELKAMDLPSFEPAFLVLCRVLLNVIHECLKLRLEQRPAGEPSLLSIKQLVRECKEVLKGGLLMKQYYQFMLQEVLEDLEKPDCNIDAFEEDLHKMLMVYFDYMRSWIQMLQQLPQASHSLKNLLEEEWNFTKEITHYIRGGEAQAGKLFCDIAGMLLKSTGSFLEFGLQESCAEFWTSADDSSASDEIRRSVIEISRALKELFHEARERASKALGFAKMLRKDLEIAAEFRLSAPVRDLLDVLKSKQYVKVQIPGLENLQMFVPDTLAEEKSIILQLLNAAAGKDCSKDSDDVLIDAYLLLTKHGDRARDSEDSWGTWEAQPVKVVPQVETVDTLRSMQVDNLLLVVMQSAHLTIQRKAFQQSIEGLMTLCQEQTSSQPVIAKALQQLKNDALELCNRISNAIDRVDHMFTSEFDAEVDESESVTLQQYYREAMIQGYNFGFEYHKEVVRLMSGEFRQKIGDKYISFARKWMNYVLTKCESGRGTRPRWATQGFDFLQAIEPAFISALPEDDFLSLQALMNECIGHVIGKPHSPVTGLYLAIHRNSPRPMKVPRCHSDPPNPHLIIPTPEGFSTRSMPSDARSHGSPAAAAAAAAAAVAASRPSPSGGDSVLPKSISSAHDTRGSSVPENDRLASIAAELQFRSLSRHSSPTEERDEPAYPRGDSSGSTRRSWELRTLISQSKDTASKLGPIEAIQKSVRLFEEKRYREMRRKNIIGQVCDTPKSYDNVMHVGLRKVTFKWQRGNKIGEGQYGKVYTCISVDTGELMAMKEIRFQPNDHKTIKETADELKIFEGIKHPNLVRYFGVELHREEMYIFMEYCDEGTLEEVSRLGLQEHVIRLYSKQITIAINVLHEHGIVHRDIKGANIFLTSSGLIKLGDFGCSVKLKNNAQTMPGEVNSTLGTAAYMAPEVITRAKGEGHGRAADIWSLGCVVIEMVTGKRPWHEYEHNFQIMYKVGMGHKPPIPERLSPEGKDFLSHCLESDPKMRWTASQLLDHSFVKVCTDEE
inactive: ibrutinib 0.046 | [1] 0.19 | ralimetinib 0 | [2] 0.005 | [3] -0.039 | [4] -0.015 | [5] -0.012 | [6] -0.006 | [7] -0.001 | [8] -0.027 | vemurafenib 0.006 | [9] 0.007 | barasertib 0.107 | [10] 0.145 | volasertib 0.167 | [11] 0.012 | [12] 0.047 | [13] 0.015 | saracatinib 0.005 | sotrastaurin -0.014

KNSTRN (UniProt Q9Y448)
inactive: ibrutinib -0.017 | [1] 0.018 | ralimetinib 0.027 | [2] 0.081 | [3] -0.008 | [4] 0.022 | [5] -0.023 | [6] -0.032 | [7] 0 | [8] 0.002 | vemurafenib -0.012 | [9] 0.021 | barasertib 0.022 | [10] 0.01 | volasertib 0.004 | [11] 0.086 | [12] 0.063 | [13] -0.095 | saracatinib 0.009 | sotrastaurin -0.03

MED12 isoform 2 (UniProt Q93074)
inactive: ibrutinib 0.004 | [1] -0.019 | ralimetinib 0.022 | [2] -0.009 | [3] -0.005 | [4] 0.009 | [5] 0.003 | [6] -0.005 | [7] 0.037 | [8] 0.02 | vemurafenib -0.075 | [9] 0.005 | barasertib 0.057 | [10] -0.012 | volasertib -0.065 | [11] 0.037 | [12] 0.002 | [13] -0.066 | saracatinib 0.026 | sotrastaurin 0.022

MAPK14 isoform 2 (UniProt Q16539)
Sequence of UniProt Q16539 (Q16539 whole entry, looked up): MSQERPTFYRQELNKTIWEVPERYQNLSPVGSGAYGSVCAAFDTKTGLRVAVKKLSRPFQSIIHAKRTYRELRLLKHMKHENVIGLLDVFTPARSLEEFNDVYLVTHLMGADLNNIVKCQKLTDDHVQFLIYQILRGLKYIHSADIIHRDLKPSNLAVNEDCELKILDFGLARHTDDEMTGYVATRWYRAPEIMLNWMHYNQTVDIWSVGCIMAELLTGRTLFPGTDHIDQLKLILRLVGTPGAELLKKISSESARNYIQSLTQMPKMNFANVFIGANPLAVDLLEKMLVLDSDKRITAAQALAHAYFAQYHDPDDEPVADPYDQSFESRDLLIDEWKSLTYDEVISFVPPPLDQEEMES
active: ralimetinib 0.97 | [6] 0.973
inactive: ibrutinib 0.03 | [1] 0.249 | [2] -0.047 | [3] -0.003 | [4] 0.02 | [5] -0.027 | [7] 0.419 | [8] 0.011 | vemurafenib 0.189 | [9] 0.046 | barasertib 0.079 | [10] -0.076 | volasertib -0.078 | [11] 0.003 | [12] 0.303 | [13] -0.101 | saracatinib 0.192 | sotrastaurin -0.029

MAPK3 (UniProt P27361)
Sequence of UniProt P27361 (P27361 whole entry, looked up): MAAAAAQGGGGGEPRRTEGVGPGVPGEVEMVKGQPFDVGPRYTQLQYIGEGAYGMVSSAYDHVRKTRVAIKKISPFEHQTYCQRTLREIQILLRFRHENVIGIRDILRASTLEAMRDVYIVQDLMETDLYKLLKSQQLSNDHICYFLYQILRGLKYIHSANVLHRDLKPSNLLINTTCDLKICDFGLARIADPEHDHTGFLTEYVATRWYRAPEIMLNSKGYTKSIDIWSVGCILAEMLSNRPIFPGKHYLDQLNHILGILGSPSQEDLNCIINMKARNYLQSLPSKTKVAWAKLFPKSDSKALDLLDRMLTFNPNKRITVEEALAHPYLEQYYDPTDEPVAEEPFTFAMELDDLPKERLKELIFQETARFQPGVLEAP
inactive: ibrutinib 0.001 | [1] 0.017 | ralimetinib -0.02 | [2] -0.018 | [3] -0.033 | [4] -0.012 | [5] -0.006 | [6] 0.026 | [7] -0.022 | [8] -0.028 | vemurafenib 0.013 | [9] -0.024 | barasertib -0.026 | [10] 0.01 | volasertib -0.011 | [11] -0.031 | [12] 0 | [13] 0.026 | saracatinib 0 | sotrastaurin -0.017

MED8 isoform 2 (UniProt Q96G25)
Sequence of UniProt Q96G25 (Q96G25 whole entry, looked up): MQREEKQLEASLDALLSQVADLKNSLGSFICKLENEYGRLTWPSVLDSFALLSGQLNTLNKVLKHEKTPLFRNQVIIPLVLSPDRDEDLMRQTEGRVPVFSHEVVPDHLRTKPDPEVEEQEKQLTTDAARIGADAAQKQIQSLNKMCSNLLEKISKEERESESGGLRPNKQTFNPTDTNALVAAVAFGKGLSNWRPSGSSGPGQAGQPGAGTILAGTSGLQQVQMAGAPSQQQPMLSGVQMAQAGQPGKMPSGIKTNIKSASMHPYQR
inactive: ibrutinib 0.109 | [1] 0.024 | ralimetinib 0.012 | [2] 0.036 | [3] 0.006 | [4] -0.03 | [5] -0.001 | [6] -0.005 | [7] -0.05 | [8] -0.058 | vemurafenib -0.022 | [9] 0.018 | barasertib 0.081 | [10] -0.051 | volasertib -0.003 | [11] 0.013 | [12] 0.214 | [13] -0.092 | saracatinib -0.002 | sotrastaurin 0.091
